Among all 5,500 compounds or so, about 2,000 (36%) were called active. Another 18% or so got no clear call; they are omitted. Rule as the data show it: active = normalized growth mostly below about 0.91 (no sharp cut-off); inconclusive = no clear call, values can overlap the other calls; inactive = mostly above about 0.92. The list shows a part of the results.
Experiment: chemical genetic growth profiling, strain panel (AID 1159580);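 also: tested at 20 µM; growth read once vehicle control cultures reached saturation at 30 °C; 1 = growth at the plate median or of vehicle wells; lower values mean less growth of the strain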
Conditions: growth OD

Measured: normalized growth

N[C@@H](CCC(=O)N[C@@H](CS)C(=O)NCC(=O)O)C(=O)O
inactive: S. cerevisiae deletion strains, locus YKL009W, strain mrt4, stronger effect = lower value 0.954 | S. cerevisiae deletion strains, locus YKL068W, stronger effect = lower value 0.996 | S. cerevisiae deletion strains, locus YKL085W, strain MDH1 (second series), stronger effect = lower value 0.979 | S. cerevisiae deletion strains, locus YKL085W, strain MDH1, stronger effect = lower value 0.979 | S. cerevisiae deletion strains, locus YKL160W, strain elf1, stronger effect = lower value 0.978 | S. cerevisiae deletion strains, locus YKL190W, strain CNB1, stronger effect = lower value 0.993 | S. cerevisiae deletion strains, locus YKR001C, strain vps1, stronger effect = lower value 0.994 | S. cerevisiae deletion strains, locus YKR026C, strain gcn3, stronger effect = lower value 0.987 | S. cerevisiae deletion strains, locus YKR091W, strain srl3, stronger effect = lower value 0.985 | S. cerevisiae deletion strains, locus YLL001W, strain dnm1, stronger effect = lower value 0.963 | S. cerevisiae deletion strains, locus YLL026W, stronger effect = lower value 0.975 | S. cerevisiae deletion strains, locus YLL041C, strain sdh2, stronger effect = lower value 1 | S. cerevisiae deletion strains, locus YLR027C, strain aat2, stronger effect = lower value 0.97 | S. cerevisiae deletion strains, locus YLR039C, strain RIC1, stronger effect = lower value 0.981 | S. cerevisiae deletion strains, locus YLR058C, strain SHM2, stronger effect = lower value 0.996 | S. cerevisiae deletion strains, locus YLR102C, strain apc9, stronger effect = lower value 0.986 | S. cerevisiae deletion strains, locus YLR113W, strain HOG1, stronger effect = lower value 0.97 | S. cerevisiae deletion strains, locus YLR221C, strain rsa3, stronger effect = lower value 1 | S. cerevisiae deletion strains, locus YLR258W, strain gsy2, stronger effect = lower value 1.01 | S. cerevisiae deletion strains, locus YLR262C, strain YPT6 (second series), stronger effect = lower value 1 | S. cerevisiae deletion strains, locus YLR262C, strain YPT6, stronger effect = lower value 0.92 | S. cerevisiae deletion strains, locus YLR268W, strain sec22, stronger effect = lower value 0.983 | S. cerevisiae deletion strains, locus YLR320W, strain mms22, stronger effect = lower value 1.02 | S. cerevisiae deletion strains, locus YLR330W, strain CHS5, stronger effect = lower value 0.999 | S. cerevisiae deletion strains, locus YLR342W, strain FKS1 (second series), stronger effect = lower value 1.03 | S. cerevisiae deletion strains, locus YLR342W, strain FKS1, stronger effect = lower value 0.982 | S. cerevisiae deletion strains, locus YLR357W, strain rsc2, stronger effect = lower value 0.973 | S. cerevisiae deletion strains, locus YLR370C, strain arc18, stronger effect = lower value 0.985 | S. cerevisiae deletion strains, locus YLR371W, strain rom2, stronger effect = lower value 0.979 | S. cerevisiae deletion strains, locus YLR384C, strain iki3, stronger effect = lower value 0.98 | S. cerevisiae deletion strains, locus YLR418C, strain cdc73, stronger effect = lower value 0.98 | S. cerevisiae deletion strains, locus YML016C, strain PPZ1, stronger effect = lower value 1 | S. cerevisiae deletion strains, locus YML032C, strain rad52, stronger effect = lower value 0.989 | S. cerevisiae deletion strains, locus YML120C, strain ndi1, stronger effect = lower value 0.981 | S. cerevisiae deletion strains, locus YML124C, strain tub3, stronger effect = lower value 0.995 | S. cerevisiae deletion strains, locus YMR058W, strain fet3, stronger effect = lower value 0.99 | S. cerevisiae deletion strains, locus YMR078C, strain ctf18, stronger effect = lower value 0.977 | S. cerevisiae deletion strains, locus YMR125W, strain sto1, stronger effect = lower value 1 | S. cerevisiae deletion strains, locus YMR129W, stronger effect = lower value 1 | S. cerevisiae deletion strains, locus YMR205C, strain PFK2, stronger effect = lower value 0.993 | S. cerevisiae deletion strains, locus YMR223W, strain ubp8, stronger effect = lower value 0.985 | S. cerevisiae deletion strains, locus YMR231W, strain pep5, stronger effect = lower value 1.02 | S. cerevisiae deletion strains, locus YMR307W, strain GAS1, stronger effect = lower value 1.12 | S. cerevisiae deletion strains, locus YNL067W, strain RPL9B, stronger effect = lower value 0.969 | S. cerevisiae deletion strains, locus YNL071W, strain lat1, stronger effect = lower value 1.01 | S. cerevisiae deletion strains, locus YNL128W, strain TEP1, stronger effect = lower value 0.963 | S. cerevisiae deletion strains, locus YNL183C, strain NPR1, stronger effect = lower value 0.97 | S. cerevisiae deletion strains, locus YNL209W, strain ssb2, stronger effect = lower value 1.01 | S. cerevisiae deletion strains, locus YNL233W, strain BNI4, stronger effect = lower value 0.989 | S. cerevisiae deletion strains, locus YNL248C, strain rpa49, stronger effect = lower value 1.03 | S. cerevisiae deletion strains, locus YNL250W, strain rad50, stronger effect = lower value 0.987 | S. cerevisiae deletion strains, locus YNL271C, strain bni1, stronger effect = lower value 0.982 | S. cerevisiae deletion strains, locus YNL298W, strain CLA4, stronger effect = lower value 0.986 | S. cerevisiae deletion strains, locus YNL307C, strain MCK1, stronger effect = lower value 0.99 | S. cerevisiae deletion strains, locus YNL322C, strain KRE1 (second series), stronger effect = lower value 0.998 | S. cerevisiae deletion strains, locus YNR049C, strain mso1, stronger effect = lower value 0.996 | S. cerevisiae deletion strains, locus YNR052C, strain pop2, stronger effect = lower value 0.988 | S. cerevisiae deletion strains, locus YOL006C, strain TOP1, stronger effect = lower value 0.986 | S. cerevisiae deletion strains, locus YOL012C, strain htz1 0.759 | S. cerevisiae deletion strains, locus YOL147C, strain pex11, stronger effect = lower value 0.995 | S. cerevisiae deletion strains, locus YOR001W, strain rrp6, stronger effect = lower value 0.971 | S. cerevisiae deletion strains, locus YOR061W, strain CKA2, stronger effect = lower value 0.993 | S. cerevisiae deletion strains, locus YOR069W, strain VPS5, stronger effect = lower value 1 | S. cerevisiae deletion strains, locus YOR070C, strain gyp1, stronger effect = lower value 1.02 | S. cerevisiae deletion strains, locus YOR080W, strain dia2, stronger effect = lower value 0.988 | S. cerevisiae deletion strains, locus YOR083W, strain WHI5, stronger effect = lower value 0.973 | S. cerevisiae deletion strains, locus YOR106W, strain vam3, stronger effect = lower value 0.987 | S. cerevisiae deletion strains, locus YOR136W, strain idh2, stronger effect = lower value 0.993 | S. cerevisiae deletion strains, locus YOR144C, strain elg1, stronger effect = lower value 0.995 | S. cerevisiae deletion strains, locus YOR184W, strain ser1, stronger effect = lower value 0.989 | S. cerevisiae deletion strains, locus YOR231W, strain MKK1, stronger effect = lower value 0.966 | S. cerevisiae deletion strains, locus YOR265W, strain rbl2, stronger effect = lower value 0.996 | S. cerevisiae deletion strains, locus YOR270C, strain vph1, stronger effect = lower value 1.03 | S. cerevisiae deletion strains, locus YOR290C, strain snf2, stronger effect = lower value 1.01 | S. cerevisiae deletion strains, locus YOR316C, strain cot1, stronger effect = lower value 0.998 | S. cerevisiae deletion strains, locus YPL051W, strain arl3, stronger effect = lower value 0.993 | S. cerevisiae deletion strains, locus YPL078C, strain atp4, stronger effect = lower value 0.972 | S. cerevisiae deletion strains, locus YPL106C, strain sse1, stronger effect = lower value 0.985 | S. cerevisiae deletion strains, locus YPL240C, strain hsp82, stronger effect = lower value 1.01 | S. cerevisiae deletion strains, locus YPL241C, strain CIN2, stronger effect = lower value 0.993 | S. cerevisiae deletion strains, locus YPL256C, strain CLN2, stronger effect = lower value 0.913 | S. cerevisiae deletion strains, locus YPR119W, strain clb2, stronger effect = lower value 0.988 | S. cerevisiae deletion strains, locus YPR141C, strain kar3, stronger effect = lower value 0.981 | S. cerevisiae deletion strains, locus YPR163C, strain tif3, stronger effect = lower value 0.996 | S. cerevisiae deletion strains, locus YPR167C, strain met16, stronger effect = lower value 0.98 | S. cerevisiae deletion strains, strain wtn01, stronger effect = lower value 0.984 | S. cerevisiae strains, strain wild type, stronger effect = lower value 0.998

— PubChem BioAssay AID1159580 (chemical genetic matrix, 2015)
